# Results: PubChem BioAssay (Tox21)
# Values joined by “and” are separate entries in the source; they are usually repeats but may differ in a detail not shown here. Equal entries are not always repeated. Inconclusive results are not listed. Where a call stands in place of a potency, no number is given. Active and inactive are the calls of the source. Unless noted, calls follow the shape of the dose curve; as a rule, active = well fitted curve in the direction sought with a large enough effect in the repeat runs; inconclusive = weak or mixed curves; inactive = no such curve, though single readings can be large; an effect the other way counts as inactive or inconclusive.
# Key:
# [1] = qHTS assay to identify small molecule antagonists of the thyroid receptor (TR) signaling pathway - cell viability counter screen (AID 743064); also: nearly all actives have a fitted effect of over 50% in size
# How it was run: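 Fluorescence from CellTiter-Fluor, added after 23.5 h exposure at 37 °C, reported viability of GH3.TRE-Luc cells co-treated with compound and 1 nM T3. Measured in the same wells as the luciferase TR readout.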
# [2] = qHTS assay to identify small molecule antagonists of the estrogen receptor alpha (ER-alpha) signaling pathway - cell viability counter screen (AID 743074; calls by dose curve;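 also: HEK293 cells carrying ER-alpha-UAS-bla reporter stimulated with 17beta-estradiol; nearly all actives have a fitted effect of over 45% in size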)
# [3] = qHTS assay to identify small molecule antagonists of the estrogen receptor alpha (ER-alpha) signaling pathway using the BG1 cell line - cell viability counter screen (AID 743081);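 also: compound given together with 17beta-estradiol as the ER stimulus; nearly all actives have a fitted effect of over 45% in size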; also: potency is read from the fitted curve at half-maximal effect
# Aromatase (Homo sapiens) = Aromatase (Homo sapiens) (UniProt P11511); assay: qHTS assay to identify aromatase inhibitors (AID 743083); also: nearly all actives have a fitted effect of over 55% in size; also: potency is read from the fitted curve at half-maximal effect
# Chain of Aromatase (Homo sapiens) (P11511 whole entry, looked up): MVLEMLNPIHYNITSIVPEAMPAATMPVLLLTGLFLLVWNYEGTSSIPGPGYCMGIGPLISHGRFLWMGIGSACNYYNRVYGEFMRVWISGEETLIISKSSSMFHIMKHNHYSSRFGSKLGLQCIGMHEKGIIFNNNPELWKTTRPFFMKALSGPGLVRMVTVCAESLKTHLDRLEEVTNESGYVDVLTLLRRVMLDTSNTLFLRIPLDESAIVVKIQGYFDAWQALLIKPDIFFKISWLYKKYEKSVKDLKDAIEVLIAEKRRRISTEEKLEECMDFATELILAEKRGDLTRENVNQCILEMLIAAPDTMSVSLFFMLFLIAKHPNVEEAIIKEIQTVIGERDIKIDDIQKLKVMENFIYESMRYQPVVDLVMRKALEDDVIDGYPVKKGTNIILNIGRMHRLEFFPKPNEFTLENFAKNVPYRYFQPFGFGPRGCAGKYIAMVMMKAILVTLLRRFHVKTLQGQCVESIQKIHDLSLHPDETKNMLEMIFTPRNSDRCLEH
# [4] = qHTS assay to identify aromatase inhibitors - cell viability counter screen (AID 743084);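 also: cells stimulated with testosterone during compound exposure; nearly all actives have a fitted effect of over 55% in size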; also: potency is read from the fitted curve at half-maximal effect
# [5] = qHTS assay to identify small molecule that activate the aryl hydrocarbon receptor (AhR) signaling pathway - cell viability counter screen (AID 743086); also: nearly all actives have a fitted effect of over 45% in size; also: potency is read from the fitted curve at half-maximal effect
# How it was run: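 HepG2-AhR-luc (HG2L7.5c1) cells, 4000/well, were preincubated 5 h at 37C, exposed to compound in qHTS format for 24 hr at 37C, then given CellTiter-Fluor for 30 min; viability was read as fluorescence in the reporter wells.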
# [6] = qHTS assay to identify small molecule antagonists of the peroxisome proliferator-activated receptor gamma (PPARg) signaling pathway - cell viability counter screen (AID 743194); also: nearly all actives have a fitted effect of over 55% in size; also: potency is read from the fitted curve at half-maximal effect
# How it was run: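 PPARg-UAS-bla HEK293H cells were plated, rested 5 h at 37 C, then treated with compounds plus rosiglitazone (50 nM final) for 17 h at 37 C; viability was then read by CellTiter-Glo luminescence after 30 min at room temperature.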
# [7] = qHTS assay for small molecule activators of the heat shock response signaling pathway - cell viability counter screen (AID 743209); also: nearly all actives have a fitted effect of over 50% in size; also: potency is read from the fitted curve at half-maximal effect
# How it was run: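 Luminescence from CellTiter-Glo, added after the beta-lactamase FRET read, gave the viability signal. Cells were HSE-bla HeLa treated with DMSO-dissolved compounds for 5 h at 37 C following overnight plating.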
# [8] = target: Aryl hydrocarbon receptor (Homo sapiens) (UniProt P35869); assay: qHTS assay to identify small molecule that activate the aryl hydrocarbon receptor (AhR) signaling pathway (AID 743085); also: nearly all actives have a fitted effect of over 15% in size; also: potency is read from the fitted curve at half-maximal effect;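 as to activation: HG2L7.5c1 human HepG2 liver cells with stably integrated DRE-driven firefly reporter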
# Chain of Aryl hydrocarbon receptor (Homo sapiens) (P35869 whole entry, looked up): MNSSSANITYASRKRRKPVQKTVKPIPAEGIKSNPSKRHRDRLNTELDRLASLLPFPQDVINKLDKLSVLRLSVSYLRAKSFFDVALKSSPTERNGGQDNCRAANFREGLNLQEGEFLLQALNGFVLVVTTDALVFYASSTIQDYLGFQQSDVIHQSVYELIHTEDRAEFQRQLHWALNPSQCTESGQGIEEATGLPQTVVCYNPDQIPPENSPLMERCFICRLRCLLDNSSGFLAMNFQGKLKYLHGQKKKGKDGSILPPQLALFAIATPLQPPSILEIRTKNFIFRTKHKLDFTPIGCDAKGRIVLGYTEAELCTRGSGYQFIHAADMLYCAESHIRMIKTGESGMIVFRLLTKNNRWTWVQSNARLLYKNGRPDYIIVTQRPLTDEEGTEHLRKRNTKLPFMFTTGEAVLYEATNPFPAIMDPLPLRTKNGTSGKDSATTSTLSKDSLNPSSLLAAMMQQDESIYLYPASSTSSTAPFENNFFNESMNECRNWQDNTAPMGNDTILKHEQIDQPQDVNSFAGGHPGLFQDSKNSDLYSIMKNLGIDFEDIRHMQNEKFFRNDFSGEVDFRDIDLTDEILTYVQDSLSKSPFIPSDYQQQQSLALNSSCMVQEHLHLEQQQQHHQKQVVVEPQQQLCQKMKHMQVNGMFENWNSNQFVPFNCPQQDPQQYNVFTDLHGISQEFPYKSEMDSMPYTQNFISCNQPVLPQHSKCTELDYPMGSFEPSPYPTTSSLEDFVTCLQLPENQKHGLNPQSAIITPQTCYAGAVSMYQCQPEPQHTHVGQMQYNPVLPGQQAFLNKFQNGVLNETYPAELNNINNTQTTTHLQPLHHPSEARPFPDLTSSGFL
# How it was run: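 Cell line HG2L7.5c1 (human hepatoma, 20× DRE-luc). Plated, 5 h 37C, compound/DMSO added, 24 h 37C. CellTiter-Fluor 30 min 37C → fluorescence; then ONE-Glo 30 min RT → luminescence.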
# [9] = target: Peroxisome proliferator-activated receptor gamma (Homo sapiens) (UniProt P37231); assay: qHTS assay to identify small molecule antagonists of the peroxisome proliferator-activated receptor gamma (PPARg) signaling pathway (AID 743191; calls by dose curve; also: nearly all actives have a fitted effect of over 30% in size; also: potency is read from the fitted curve at half-maximal effect)
# Chain of Peroxisome proliferator-activated receptor gamma (Homo sapiens) (P37231 whole entry, looked up): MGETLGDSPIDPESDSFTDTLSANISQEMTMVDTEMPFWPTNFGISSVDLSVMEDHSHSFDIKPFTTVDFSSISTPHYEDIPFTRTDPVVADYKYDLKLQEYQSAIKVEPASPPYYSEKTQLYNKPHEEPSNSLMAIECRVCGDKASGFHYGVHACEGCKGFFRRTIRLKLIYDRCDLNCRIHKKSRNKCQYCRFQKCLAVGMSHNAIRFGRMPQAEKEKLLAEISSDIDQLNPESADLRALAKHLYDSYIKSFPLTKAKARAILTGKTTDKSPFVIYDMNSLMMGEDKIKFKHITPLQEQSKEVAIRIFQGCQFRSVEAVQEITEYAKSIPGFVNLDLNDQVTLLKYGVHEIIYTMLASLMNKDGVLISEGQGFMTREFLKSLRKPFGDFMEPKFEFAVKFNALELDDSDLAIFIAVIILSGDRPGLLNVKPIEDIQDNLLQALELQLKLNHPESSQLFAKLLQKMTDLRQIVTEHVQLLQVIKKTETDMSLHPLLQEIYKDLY
# How it was run: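 GeneBLAzer PPARg UAS-bla HEK293H cells carrying a UAS-driven beta-lactamase reporter were plated at 3000 cells/well, preincubated 5 h at 37C, then given compound for 17 h at 37C; LiveBLAzer B/G FRET substrate was read after 1 h at room temperature.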
# [10] = qHTS assay for small molecule agonists of the antioxidant response element (ARE) signaling pathway (AID 743202; active = well fitted activation curve with a large enough effect in the signal ratio in the repeat runs, not every such curve was filed as active; the % refers to the signal ratio; also: potency is read from the fitted curve at half-maximal effect)
# How it was run: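 Compounds delivered in DMSO to ARE-bla HepG2 cells (2,000 cells/well, pre-incubated 5 h) and left 16 h at 37 C. LiveBLAzer B/G FRET substrate then added for 2 h at RT before fluorescence reading.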
# [11] = qHTS assay to identify small molecule antagonists of the thyroid receptor (TR) signaling pathway (AID 743065); also: nearly all actives have a fitted effect of over 55% in size; also: potency is read from the fitted curve at half-maximal effect
# How it was run: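 GH3.TRE-Luc rat pituitary cells carrying two TR response elements driving luciferase were plated for 4 h, given compound plus 1 nM T3 (final), and incubated 23.5 h at 37 C. ONE-Glo luminescence measured reporter inhibition; CellTiter-Fluor fluorescence tracked cytotoxicity.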
# [12] = system: thyroid hormone receptor (rat, GH3 cells); assay: qHTS assay to identify small molecule agonists of the thyroid receptor (TR) signaling pathway (AID 743066; calls by dose curve; also: potency is read from the fitted curve at half-maximal effect)
# [13] = qHTS assay for small molecule agonists of the antioxidant response element (ARE) signaling pathway - cell viability counter screen (AID 743203; calls by dose curve; also: nearly all actives have a fitted effect of over 55% in size; also: potency is read from the fitted curve at half-maximal effect)
# How it was run: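 HepG2 cells carrying ARE-driven beta-lactamase; 2,000 cells/well; 5 hrs plating; compound pinned from DMSO; 16 hrs 37C/5% CO2; CellTiter-Glo added; 30 min RT; luminescence.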
# [14] = qHTS assay for small molecule activators of the heat shock response signaling pathway (AID 743210; active = well fitted activation curve with a large enough effect in the signal ratio in the repeat runs, with a control signal flat, not every such curve was filed as active; the % refers to the signal ratio; also: potency is read from the fitted curve at half-maximal effect;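 as to activation: HeLa cells with beta-lactamase reporter driven by heat shock elements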)
# How it was run: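 Reporter gene assay: HeLa cells stably bearing an HSE-bla construct, compound treatment 5 h at 37 C, LiveBLAzer substrate 2.5 h at RT, fluorescence intensity.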
# [15] = target: Estrogen receptor (Homo sapiens) (UniProt P03372); assay: qHTS assay to identify small molecule agonists of the estrogen receptor alpha (ER-alpha) signaling pathway (AID 743075; calls by dose curve;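 also: HEK293 GripTite cells with ER-alpha and UAS-driven beta-lactamase reporter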)
# Chain of Estrogen receptor (Homo sapiens) (P03372 whole entry, looked up): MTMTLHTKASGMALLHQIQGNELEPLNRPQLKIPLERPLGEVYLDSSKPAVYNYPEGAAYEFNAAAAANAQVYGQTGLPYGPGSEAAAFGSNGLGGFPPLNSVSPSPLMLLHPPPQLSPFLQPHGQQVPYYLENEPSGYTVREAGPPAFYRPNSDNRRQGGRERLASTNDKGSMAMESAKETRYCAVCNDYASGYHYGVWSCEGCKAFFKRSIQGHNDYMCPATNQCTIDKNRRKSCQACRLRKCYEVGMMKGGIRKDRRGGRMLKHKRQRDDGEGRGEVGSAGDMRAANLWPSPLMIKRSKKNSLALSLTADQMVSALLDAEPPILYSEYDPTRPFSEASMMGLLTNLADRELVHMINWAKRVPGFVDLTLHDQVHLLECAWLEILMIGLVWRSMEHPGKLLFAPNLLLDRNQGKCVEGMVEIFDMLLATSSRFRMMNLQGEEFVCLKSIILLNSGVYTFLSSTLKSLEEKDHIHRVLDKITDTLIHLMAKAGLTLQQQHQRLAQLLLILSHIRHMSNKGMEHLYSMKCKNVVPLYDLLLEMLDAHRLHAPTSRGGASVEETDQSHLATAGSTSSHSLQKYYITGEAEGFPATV
# [16] = target: Peroxisome proliferator-activated receptor gamma (Homo sapiens) (UniProt P37231); assay: qHTS assay to identify small molecule agonists of the peroxisome proliferator-activated receptor gamma (PPARg) signaling pathway (AID 743094; active = well fitted activation curve with a large enough effect in the signal ratio in the repeat runs, not every such curve was filed as active; the % refers to the signal ratio)
# How it was run: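 Beta-lactamase FRET fluorescence was the read-out after a 1 h room-temperature substrate step, following 17 h compound treatment at 37C of HEK293H cells expressing a UAS-driven bla reporter responsive to PPARg.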
# [17] = target: Estrogen receptor (Homo sapiens) (UniProt P03372); assay: qHTS assay to identify small molecule agonists of the estrogen receptor alpha (ER-alpha) signaling pathway using the BG1 cell line (AID 743079); details: BG1Luc4E2 cells, ERE-luciferase agonist, 22 h; activation: at 70.3 µM (top of the series); also: nearly all actives have a fitted effect of over 20% in size
# [18] = target: Estrogen receptor (Homo sapiens) (UniProt P03372); assay: qHTS assay to identify small molecule antagonists of the estrogen receptor alpha (ER-alpha) signaling pathway (AID 743069; active = well fitted curve in the direction sought with a large enough effect in the signal ratio in the repeat runs, not every such curve was filed as active; the % refers to the signal ratio)
# How it was run: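 Estradiol-stimulated ER-alpha-UAS-bla HEK293 cells, 18 hr compound exposure at 37C. LiveBLAzer B/G substrate, 2 hr RT, fluorescence read.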
# [19] = qHTS assay to identify small molecule antagonists of the estrogen receptor alpha (ER-alpha) signaling pathway using the BG1 cell line (AID 743080; calls by dose curve;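 also: BG1 cells stimulated with 17beta-estradiol alongside compound; nearly all actives have a fitted effect of over 25% in size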); details: BG1Luc4E2 ERE-luciferase antagonist mode, luminescence; activity change, negative = inhibition: at 70.3 µM (top of the series)
# How it was run: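 BG1-Luc-4E2 cells (endogenous full-length ER-alpha, stable 4×ERE-luciferase) were starved 5 days in phenol-red-free medium with 10% charcoal-stripped FBS, plated 24 h, then given compound plus 17beta-estradiol for 21.5 h at 37 C; ONE-Glo luminescence read after 30 min.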
structure (smiles),measurement,setting,value
CN1[C@@H]2CC[C@H]1CC(OC(=O)C(CO)c1ccccc1)C2 (stereo partly specified),Potency,[1],inactive
same,Potency,[2],inactive
same,Potency,[3],inactive
same,Potency,Aromatase (Homo sapiens),inactive
same,Potency,[4],inactive
same,Potency,[5],inactive
same,Potency,[6],inactive
same,Potency,[7],inactive
CCN(CC)c1ccc(N)cc1,Potency,[3],70.5 µM (active)
same,Potency,Aromatase (Homo sapiens),28.1 µM (active)
same,Potency,[4],31.5 µM (active)
same,Potency,[8],25 µM (active)
same,Potency,[5],56 µM (active)
same,Potency,[9],inactive
same,Potency,[6],inactive
same,Potency,[10],12.5 µM (active)
Nc1ccc2cc3ccc(N)cc3nc2c1,Potency,[11],5.31 µM (active) and 3.06 µM (active)
same,Potency,[12],inactive
same,Potency,[2],inactive
same,Potency,Aromatase (Homo sapiens),16.8 µM (active) and 6.11 µM (active)
same,Potency,[8],11.9 µM (active) and 6.11 µM (active)
same,Potency,[13],24.3 µM (active) and 29.8 µM (active)
same,Potency,[7],43.6 µM (active)
same,Potency,[14],inactive
CCCCCCCCCC(=O)N(C)C,Potency,[11],inactive
same,Potency,[12],inactive
same,Potency,[2],inactive
same,Potency,[3],inactive
same,Potency,[5],inactive
same,Potency,[13],inactive
same,Potency,[14],inactive
Cc1ccc(CCn2c3c(c4cc(Cl)ccc42)CN(C)CC3)cn1,Potency,[6],inactive
same,Potency,[13],inactive
same,Potency,[7],inactive
same,Potency,[14],inactive
CNC(=S)NN,Potency,[11],61.1 µM (active)
same,Potency,[12],inactive
same,Potency,[2],inactive
same,Potency,[15],inactive
same,Potency,[3],inactive
same,Potency,Aromatase (Homo sapiens),61.1 µM (active)
same,Potency,[8],inactive
same,Potency,[5],19.3 µM (active)
same,Potency,[9],inactive
same,Potency,[6],inactive
same,Potency,[7],24.5 µM (active)
Cc1occc1SSc1ccoc1C,Potency,[11],68.6 µM (active)
same,Potency,[12],inactive
same,Potency,[2],inactive
same,Potency,[3],inactive
same,Potency,Aromatase (Homo sapiens),30.6 µM (active)
same,Potency,[4],43.3 µM (active)
same,Potency,[8],inactive
same,Potency,[5],inactive
same,Potency,[16],inactive
same,Potency,[9],inactive
same,Potency,[6],inactive
same,Potency,[13],inactive
same,Potency,[14],23.6 µM (active)
C[C@]12CC[C@H]3C(=CCc4cc(O)ccc43)[C@@H]1CCC2=O,Potency,[12],1.54 µM (active)
same,Potency,[2],inactive
same,activation,[17],38% (active)
same,Potency,[3],inactive
same,Potency,Aromatase (Homo sapiens),inactive
same,Potency,[4],inactive
same,Potency,[5],inactive
same,Potency,[16],inactive
same,Potency,[6],inactive
same,Potency,[13],inactive
same,Potency,[14],inactive
CCCCNc1c(C(=O)OCC)c(C)nc2c1cnn2CC,Potency,[12],inactive
same,Potency,[18],inactive
same,Potency,[2],inactive
same,Potency,[15],inactive
same,Potency,[17],inactive
same,Potency,[19],inactive
same,Potency,[3],inactive
same,Potency,Aromatase (Homo sapiens),inactive
same,Potency,[4],inactive
same,Potency,[8],4.73 µM (active)
same,Potency,[5],inactive
same,Potency,[16],inactive
same,Potency,[9],inactive
same,Potency,[6],inactive
same,Potency,[13],inactive
same,Potency,[7],inactive
same,Potency,[14],inactive
CC1CCCCN1CCCOC(=O)c1ccc(OC2CCCCC2)cc1 (stereo unspecified),Potency,[13],inactive
same,Potency,[7],inactive
same,Potency,[14],inactive
CN(Cc1cc(Br)cc(Br)c1N)C1CCCCC1,Potency,[12],inactive
same,Potency,[2],inactive
same,Potency,[15],inactive
same,Potency,[19],inactive
same,Potency,[3],inactive
same,Potency,Aromatase (Homo sapiens),inactive
same,Potency,[4],inactive
same,Potency,[8],inactive
same,Potency,[5],inactive
same,Potency,[16],inactive
same,Potency,[9],inactive
same,Potency,[6],inactive
same,Potency,[13],inactive
CCCN(CCc1cccs1)[C@H]1CCc2c(O)cccc2C1,Potency,[12],inactive
same,Potency,[18],inactive
same,Potency,[2],inactive
same,Potency,[15],inactive
same,Potency,[17],inactive
same,Potency,[19],inactive
same,Potency,[3],inactive
same,Potency,Aromatase (Homo sapiens),26.6 µM (active)
same,Potency,[4],inactive
same,Potency,[5],inactive
same,Potency,[6],inactive
same,Potency,[10],inactive
same,Potency,[13],inactive
same,Potency,[7],inactive
same,Potency,[14],inactive
CC(C)c1cccc(C(C)C)c1N1C(=O)c2ccc(O)cc2C1=O,Potency,[11],4.86 µM (active)
same,Potency,Aromatase (Homo sapiens),54.5 µM (active)
same,Potency,[8],inactive
same,Potency,[16],inactive
same,Potency,[7],inactive
Cc1cccc(C)c1NC(=O)CN1CCN(CCCC(c2ccc(F)cc2)c2ccc(F)cc2)CC1,Potency,[2],inactive
same,Potency,[3],inactive
same,Potency,Aromatase (Homo sapiens),inactive
same,Potency,[4],inactive
same,Potency,[8],inactive
same,Potency,[5],11.4 µM (active)
same,Potency,[16],inactive
same,Potency,[6],26.6 µM (active)
CCCCCCCCCCCC(=O)N(CC)CC,Potency,[11],inactive
same,Potency,[12],inactive
same,Potency,[2],inactive
same,Potency,[3],inactive
same,Potency,Aromatase (Homo sapiens),inactive
same,Potency,[4],inactive
same,Potency,[8],inactive
same,Potency,[5],inactive
same,Potency,[6],inactive
same,Potency,[10],inactive
same,Potency,[13],inactive
same,Potency,[7],inactive
same,Potency,[14],inactive
CSc1c(Cl)c(Cl)c(Cl)c(Cl)c1Cl,Potency,[3],inactive
same,Potency,Aromatase (Homo sapiens),inactive
same,Potency,[4],inactive
same,Potency,[8],inactive
same,Potency,[5],inactive
same,Potency,[16],inactive
O=C1OC(OC(=O)c2cccnc2Nc2cccc(C(F)(F)F)c2)c2ccccc21 (stereo unspecified),Potency,[11],29.8 µM (active)
same,Potency,[12],inactive
same,Potency,[2],inactive
same,Potency,[3],inactive
same,Potency,Aromatase (Homo sapiens),inactive
same,Potency,[4],inactive
same,Potency,[8],inactive
same,Potency,[5],inactive
same,Potency,[16],inactive
same,Potency,[9],11.9 µM (active)
same,Potency,[6],inactive
same,Potency,[13],inactive
same,Potency,[7],inactive
COc1ccc(-n2nc(CCC(=O)N(C)O)cc2-c2ccc(Cl)cc2)cc1,Potency,[9],3.76 µM (active)
same,Potency,[6],inactive
same,Potency,[13],inactive
